High-throughput results as filed in PubChem.
rat GALR2 agon: agonists of rat galanin receptor 2 (GALR2); O08726; cell-based GALR2 agonist screen; activation, % at 10 µM; 16,000 compounds, 0.5% hits; in the data active = activation above about 15%
Target sequence (O08726 whole entry, looked up): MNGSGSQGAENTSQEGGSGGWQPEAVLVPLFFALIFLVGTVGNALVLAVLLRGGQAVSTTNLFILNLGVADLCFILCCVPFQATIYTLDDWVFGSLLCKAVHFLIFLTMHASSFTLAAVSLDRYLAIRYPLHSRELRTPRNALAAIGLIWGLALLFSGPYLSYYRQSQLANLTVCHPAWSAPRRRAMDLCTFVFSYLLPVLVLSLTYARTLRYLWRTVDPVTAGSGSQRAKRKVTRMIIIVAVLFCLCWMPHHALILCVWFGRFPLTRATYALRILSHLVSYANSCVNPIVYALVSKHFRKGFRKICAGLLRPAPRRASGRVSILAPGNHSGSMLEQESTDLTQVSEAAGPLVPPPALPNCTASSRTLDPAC
S1P1 agonist: S1P1 (human) receptor agonism | P21453 | S1P1 agonist cell-based reporter assay | activation, % at 4.5 µM | 16,000 compounds, 1.5% hits | AID 1044; in the data active = activation above about 80%
PME-1 Maybr inh: Maybridge compound blocking human PME-1; inhibition, % at 9 µM; AID 2291; recombinant PME-1, FP-Rh probe fluorescence polarization; 16,000 compounds, 0.5% hits; in the data active = inhibition above about 30%
TLR4-MyD88 inh: blocks binding of human TLR4 to MyD88; inhibition, % at 10 µM; O00206; 16,000 compounds, 0.06% hits; Cell-based TLR4-MyD88 binding inhibition assay; in the data active = inhibition above about 45%
KOR antag MB: antagonists of human kappa opioid receptor OPRK1, Maybridge library | OPRK1 cells, antagonist mode, fluorescence readout | inhibition, % at 9 µM | 16,000 compounds, 0.4% hits | AID 652031; in the data active = inhibition above about 50%
* marks the source's active call; other numbers are inactive results; . = no result given. Hits are enriched below; roughly 2.8% of the tested compounds scored in any of these assays.

SMILES	rat GALR2 agon	S1P1 agonist	PME-1 Maybr inh	TLR4-MyD88 inh	KOR antag MB
CCOC(=O)c1c(C)csc1NC(=O)c1cccs1	19*	-10	-2	2	2
CC(=O)c1csc(-c2ccc(C(F)(F)F)cc2)n1	-3	14	4	11	13
O=[N+]([O-])c1cc(C2SCCS2)ccc1SCc1ccco1	-6	100*	6	-1	20
c1ccc(-c2nc(-c3noc(-c4ccccc4)n3)no2)cc1	-2	8	4	-2	-1
O=C(Cc1ccccc1Cl)N/N=C(/C(=O)O)c1ccccc1	-7	2	38*	9	4
COc1ccc(-c2noc(-c3ccccc3)n2)cc1OC1CCCC1	-9	98*	-11	-4	1
N#Cc1ccc(N2C(=O)C3=C(SCCS3)C2=O)cc1	-4	-1	-2	2	22
O=C(NCc1ccco1)c1ccc(Cl)cc1[N+](=O)[O-]	-4	13	0	5	8
COc1ccc([N+](=O)[O-])c(C=C(C#N)C#N)c1OC	-10	-6	8	1	12
Cc1nc(-c2cc(C#N)c(SCCNS(=O)(=O)c3cccc(C(F)(F)F)c3)nc2C)cs1	-9	-7	-38	-9	-4
CN1C2CCC1CC(NC(=O)CSCc1ccc(Cl)cc1Cl)C2 (configuration not stated)	51*	-2	9	-11	12
O=C(Nc1ccccn1)c1cc(-c2ccccc2)c(C(F)(F)F)s1	-10	87*	-44	-6	7
CC1=C(C#N)C(c2ccc(-c3ccc(Cl)cc3[N+](=O)[O-])o2)C(C#N)=C(C)N1	-9	11	-1	4	-13
N#CC(C#N)=C1c2cc(S(N)(=O)=O)cc([N+](=O)[O-])c2-c2c1cc(S(N)(=O)=O)cc2[N+](=O)[O-]	-11	-14	73*	-21	5
CCOC(=O)c1c(NC(=O)c2ccc([N+](=O)[O-])o2)nc(SC)n1Cc1cccs1	-6	87*	3	-5	-10
N#Cc1cnc(Oc2ccc(Cl)cc2)nc1N	21*	-8	0	-1	15
CSc1sc(C2=NNC(O)(C(F)(F)F)C2)c2c1C(=O)CCC2(C)C (configuration not stated)	-4	-16	36*	9	12
CC(C)(O)C#Cc1ccccn1	27*	-19	0	3	-6
Cc1nccc(-c2cccc(NN=C(C#N)C#N)c2)n1	-9	104*	0	-3	-1
Cn1cc(C(=O)O/N=C(\N)c2ccc(C(C)(C)C)cc2)c(C(F)(F)F)n1	-6	100*	-8	-11	35
Cc1ccc(-c2csc(CO)n2)cc1	-1	10	0	4	-8
Cn1sc(=O)c2cc(S(=O)(=O)Nc3ccccc3N3CCCCC3)ccc21	16*	-3	24	-7	14
Clc1cccc(Cl)c1-c1noc(CN2CCCCC2)n1	-6	2	6	-1	-6
CC(=O)Nc1sc(=Nc2ccc(C)c(C)c2)n(C(C)=O)c1-c1ccc2c(c1)OCO2	-6	-8	35*	5	-11
O=C(CC(C(=O)c1ccccc1)c1cccs1)c1ccc(Cl)cc1 (configuration not stated)	-9	43	-2	-4	2
SMILES	rat GALR2 agon	S1P1 agonist	PME-1 Maybr inh	TLR4-MyD88 inh	KOR antag MB
Cn1nc(-c2ccccc2)cc1NC(=O)c1cc(Cl)sc1Cl	-4	-8	3	0	13
O=C(/C=C/c1cc(-c2ccccc2)c(C(F)(F)F)s1)c1cccs1	2	100*	-22	-34	63*
Cn1ccnc1CS(=O)(=O)c1cc(Cl)c(Oc2ccc([N+](=O)[O-])cc2Cl)c(Cl)c1	-6	105*	0	2	-14
COc1cccc(/C=N/NC(=S)NC2CC3CCC2C3)c1O (configuration not stated)	-4	-25	-5	6	-6
O=C(O)CC1(CC(=O)Nc2cccc3nsnc23)CCCCC1	-4	7	-1	4	9
O=[N+]([O-])c1cccnc1SCc1csc2ccc(Cl)cc12	-3	106*	-6	5	14
CC(C)n1cc(-c2noc(-c3cccs3)n2)c(=O)n(Cc2ccccc2)c1=O	-6	92*	6	-2	13
CC(=O)N/C(=C\c1cnc(-c2ccccc2)[nH]1)C(=O)O	-6	0	0	6	9
FC(F)(F)COc1ccc(OCC(F)(F)F)c(-c2csnn2)c1	-4	5	0	1	0
Oc1ccccc1/C=N/Nc1cccc(C(F)(F)F)c1	-3	-23	-1	1	18
